A selection: hits, their analogues and other compounds. The true share with any hit is near 2%.
PREPL inhibitor: inhibitors of human prolyl oligopeptidase-like enzyme PREPL; Q4J6C6; recombinant PREPL, fluorescence polarization activity-based probe; inhibition, % at 5.96 µM; 0.68% of 320,000 active;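 note: 0% = enzyme with DMSO and 100% = wells lacking enzyme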
PME-1 primary: blocks human protein phosphatase methylesterase 1 | Q9Y570 | recombinant PME-1, FP-Rh probe fluorescence polarization | inhibition, % at 5.9 µM | 0.53% of 320,000 active;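 active = inhibition above the campaign mean of all compounds plus 3 SD, cut at about 26% in these data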;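 note: competitive labeling of PME-1 active site by serine hydrolase directed probe; 0% = PME-1 with DMSO and 100% = wells lacking PME-1 enzyme; inhibitors block probe labeling so polarization falls and inhibition rises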
LYPLA2 inh: counter-screen for PME1 inhibitors: inhibitors of human LYPLA2. O95372. recombinant LYPLA2, FP-Rh probe fluorescence polarization. inhibition, % at 5.9 µM. 0.38% of 320,000 active;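 active = inhibition above the screen-wide mean plus 3 SD, limit set per campaign, cut at about 26% in these data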;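 note: 0% = LYPLA2 with DMSO and 100% = wells lacking LYPLA2 enzyme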
Target sequence (O95372 whole entry, looked up): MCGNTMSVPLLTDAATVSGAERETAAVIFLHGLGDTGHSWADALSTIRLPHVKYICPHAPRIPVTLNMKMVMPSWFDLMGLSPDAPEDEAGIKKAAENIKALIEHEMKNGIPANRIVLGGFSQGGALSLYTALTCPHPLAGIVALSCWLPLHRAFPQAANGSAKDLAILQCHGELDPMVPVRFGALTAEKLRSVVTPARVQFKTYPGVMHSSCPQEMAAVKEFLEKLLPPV
GSTO1 counter: GSTO1 inhibition, counter-screen for RBBP9 inhibitors. P78417. recombinant GSTO1, activity-based probe fluorescence polarization. inhibition, % at 5.96 µM. 1.1% of 300,000 active;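 active = inhibition above the campaign mean inhibition plus 3 SD, cut at about 35% in these data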;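 note: 0% = GSTO1-1 with DMSO and 100% = wells lacking GSTO1-1 enzyme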
Target sequence (P78417 whole entry, looked up): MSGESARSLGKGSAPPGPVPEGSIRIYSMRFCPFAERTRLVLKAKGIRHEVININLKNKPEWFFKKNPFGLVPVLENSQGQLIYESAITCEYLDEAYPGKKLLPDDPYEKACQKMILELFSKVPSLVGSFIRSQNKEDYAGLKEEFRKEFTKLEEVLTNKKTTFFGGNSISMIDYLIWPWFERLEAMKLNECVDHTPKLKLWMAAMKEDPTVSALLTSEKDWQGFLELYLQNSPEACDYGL
Fam108B counter: Fam108B inhibition, counter-screen for RBBP9 inhibitors. recombinant Fam108B, FP-Rh probe fluorescence polarization. inhibition, % at 9.51 µM. 0.33% of 300,000 active;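 active = inhibition above the screen mean inhibition plus 3 SD, computed separately per campaign, cut at about 18% in these data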;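 note: inhibitors lower polarization as less probe binds the enzyme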
LYPLA1 counter: counter-screen for PME1 inhibitors: inhibitors of human LYPLA1 | O75608 | recombinant LYPLA1, FP-Rh probe fluorescence polarization | inhibition, % at 5.9 µM | 0.16% of 320,000 active | AID 2174;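 active = inhibition above the mean of all tested compounds plus 3 SD, set per campaign, cut at about 14% in these data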;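 note: inhibitors block serine hydrolase probe labeling of LYPLA1 so polarization falls; 0% = enzyme with DMSO and 100% = wells lacking LYPLA1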
Target sequence (O75608 whole entry, looked up): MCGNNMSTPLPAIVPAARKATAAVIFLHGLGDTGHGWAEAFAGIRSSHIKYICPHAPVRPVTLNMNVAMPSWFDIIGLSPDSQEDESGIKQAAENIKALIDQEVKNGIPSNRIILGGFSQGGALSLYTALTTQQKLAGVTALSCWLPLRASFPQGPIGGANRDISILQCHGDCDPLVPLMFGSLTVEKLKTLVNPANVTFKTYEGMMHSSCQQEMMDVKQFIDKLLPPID
PREPL confirm: human PREPL inhibition, confirmation | shares compounds with PREPL inhibitor | recombinant PREPL, fluorescence polarization activity probe | inhibition, % at 5.96 µM | 67% of 2,000 active;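 note: 0% = protein with DMSO and 100% = wells lacking protein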
Active calls of the source: *; . = no result given. Cut-off read from the data, not from the text of the source, unless noted: active = inhibition above about 43%; inactive = the rest.

SMILES | PREPL inhibitor | PME-1 primary | LYPLA2 inh | GSTO1 counter | Fam108B counter | LYPLA1 counter | PREPL confirm
O=[N+]([O-])c1ccccc1/C=N\N1CCN(c2ccccc2)CC1 | 12.1 | 3.4 | 2.5 | -1.8 | 3.5 | 1.9 | .
COc1ccc(-n2nc3c(N4CCC(C(=O)NCc5ccccc5C)CC4)nnc(C)c3c2C)cc1 | 39.3 | -1.8 | 1.3 | 11.1 | 1.4 | -3.2 | .
Cc1c(NCc2cc(Cl)cc(Cl)c2O)c(=O)n(-c2ccccc2)n1C | 49.9* | 3.9 | 5.6 | 14.5 | 7.9 | -4.0 | 58.1*
O=[N+]([O-])c1cccc(/C=C/c2nc[nH]c2[N+](=O)[O-])c1 | 45.1* | 0.9 | 11.5 | -4.3 | 6.5 | 9.8 | 40.5
COc1ccc(CNCc2ccc3ccccc3c2)c(OC)c1 | 6.1 | -4.3 | 5.0 | 6.5 | -4.0 | 0.7 | .
Cn1c(NN)nc2ccccc2c1=O | 44.7* | 0.0 | 6.9 | 17.8 | 2.0 | 1.0 | 25.6
Cc1cccc(OCC(O)CN2CC3(C)CC2CC(C)(C)C3)c1 (centres undefined) | 13.4 | 6.3 | 5.8 | -2.1 | -4.0 | -8.0 | .
O=C(Cc1nnc(NC(=O)Nc2ccccc2F)s1)NCc1ccccc1 | 7.6 | -2.6 | 1.0 | 3.4 | 5.7 | 1.0 | .
CN(C)c1ccc(NC(=O)c2ccc(Cn3cc([N+](=O)[O-])cn3)cc2)cc1 | 48.1* | -1.7 | 17.0 | 5.5 | 1.6 | 1.3 | 57.4*
CCOC(=O)c1cnc(-n2nc(C)cc2C)nc1NCCc1ccccc1 | 58.3* | 4.7 | 4.6 | -9.2 | 1.0 | 4.5 | 54.5*
CC(/C=C1\SC(=S)N(NC(=O)c2ccccc2C)C1=O)=C\c1ccccc1 | -22.8 | -29.1 | -27.8 | -7.0 | -17.8 | -16.0 | .
Cc1cc(C)n(CCNS(=O)(=O)c2ccccc2)n1 | -1.8 | 1.1 | 8.0 | 2.2 | 1.9 | 1.1 | .
COc1cc2cc3c(N)c(C(=O)NCc4ccco4)sc3nc2cc1OC | 45.7* | 46.7* | 0.8 | -16.7 | 17.3 | -4.1 | 56.6*
CC1(C)NC(=O)N(CC(=O)OCC(=O)Nc2cc(S(=O)(=O)N3CCCCCC3)ccc2Cl)C1=O | -3.3 | 8.1 | 0.0 | 2.7 | -1.1 | -0.6 | .
O=[N+]([O-])c1ccccc1/C=N/n1c(-c2cccnc2)n[nH]c1=S | -1.8 | 2.6 | -2.2 | 4.7 | 1.0 | -2.2 | .
Cc1ccc(/C=[N+](/C)[O-])cc1 | -4.8 | 0.9 | 1.2 | 0.3 | -0.9 | -2.9 | .
CCOc1cc(/C=C2/SC(=S)N(CC(=O)O)C2=O)ccc1OC(=O)c1cccs1 | 64.8* | -31.9 | -19.3 | -64.3 | -12.9 | -10.1 | 66.8*
Cc1c(C)n(C)c2ccc(C(=O)NCCCN3CCN(c4ccccc4F)CC3)cc12 | 43.9* | 1.4 | 7.2 | 4.3 | 1.1 | 1.2 | 42.2
CN1CCc2c(sc3c2C(=O)NC(c2cn(Cc4ccccc4)c4ccccc24)N3)C1 (centres undefined) | 55.5* | 12.8 | -11.6 | -12.0 | -5.6 | -6.1 | 60.6*
O=C(CNC(=O)c1ccco1)NCc1ccc2c(c1)OCO2 | 10.0 | . | . | . | . | . | .
C[C@H](CO)N1C[C@H](C)[C@@H](CN(C)S(=O)(=O)c2ccc(F)cc2)Oc2ccc(NC(=O)Nc3ccc4c(c3)OCO4)cc2C1=O | 45.2* | . | . | . | . | . | 47.8*
CN(C)c1ccc(N=C/C=C2\N(C)c3ccccc3C2(C)C)cc1 | 70.0* | 2.1 | -2.2 | 19.7 | 1.1 | -1.5 | 68.3*
COc1ccc(-c2noc(CNC(=O)CCCN3C(=O)[C@H]4CC=CC[C@H]4C3=O)n2)cc1 | 16.5 | -0.4 | -3.6 | -2.9 | -2.7 | -2.8 | .
Cc1cc(OC(C)C(=O)NCC(O)c2ccccc2)c2c(C)cc(=O)oc2c1 (centres undefined) | 6.5 | 5.6 | -5.4 | 4.2 | -2.5 | 4.1 | .
COc1ccc(S(=O)(=O)Nc2ccc3c(c2)C(=O)N([C@H](C)CO)C[C@H](C)[C@@H](CN(C)C(=O)Nc2ccc(C(F)(F)F)cc2)O3)cc1 | 44.7* | . | . | . | . | . | 41.3
SMILES | PREPL inhibitor | PME-1 primary | LYPLA2 inh | GSTO1 counter | Fam108B counter | LYPLA1 counter | PREPL confirm
CC(=O)C[C@@H](O)CC(=O)[C@@H]1OC(=O)[C@H](C)CCCCc2ccccc21 | -0.7 | . | . | . | . | . | .
c1ccc2c(-c3[nH]ncc3CNCCCn3ncc4ccccc43)cccc2c1 | -20.9 | 5.2 | 0.0 | -1.8 | 3.8 | -0.1 | .
CNC[C@@H]1Oc2ccc(NC(=O)Nc3cccc4ccccc34)cc2C(=O)N([C@@H](C)CO)C[C@@H]1C | 49.6* | . | . | . | . | . | 46.1*
COc1ccc(-n2nc3c(N4CCC(C(=O)NCCc5ccccc5C)CC4)nnc(C)c3c2C)cc1 | 51.9* | 0.2 | 7.8 | 0.5 | 6.2 | -2.2 | 37.4
Cc1ccc(Nc2nc(-c3c(C)nc4ncccn34)cs2)cc1 | 51.0* | 8.8 | 7.3 | 12.4 | 11.0 | 3.1 | 44.7*
COc1ccc(NC(=O)CCCNC(=O)Cn2cnc3sc4c(c3c2=O)CCCC4)c(OC)c1 | 4.0 | -2.8 | -2.1 | -2.5 | 1.3 | -1.9 | .
Cc1cc(C)cc(N(CCC#N)C(=O)COC(=O)CCc2c[nH]c3ccccc23)c1 | 45.6* | -3.9 | 4.9 | . | . | 2.1 | 38.8
CC1(C)CC(=O)C2=C(C1)N(CC1CCCO1)C(=O)C2(O)C(F)(F)F (centres undefined) | 9.7 | -4.7 | -0.1 | 3.2 | -0.8 | 3.1 | .
O=C1CCC(C(=O)N2CCSCC2)CN1Cc1cccc(C(F)(F)F)c1 (centres undefined) | 15.2 | 8.2 | 4.8 | -0.5 | -0.7 | 4.0 | .
Cc1cccnc1Nc1nc(-c2ccccn2)cs1 | 23.1 | 12.0 | 10.1 | 9.8 | 3.4 | 3.5 | .
CCC(C)C(=O)Nc1nc(-c2ccc3c(c2)NC(=O)CO3)cs1 (centres undefined) | 9.9 | 0.0 | -1.3 | -11.2 | -3.4 | -1.8 | .
COc1ccccc1-c1nnc2sc(-c3ccc(N(C)C)cc3)nn12 | 51.7* | 13.0 | 4.3 | 0.1 | 6.4 | 3.0 | 48.2*
CCCCC1=CC2=C(c3ccco3)C(=O)C(C)(OC(=O)c3ccc(OC)cc3)C(=O)C2=CN1CCN1CCOCC1 (centres undefined) | 59.5* | 2.7 | -2.9 | 3.4 | 1.7 | -2.0 | 46.5*
O=C1CN(C(=O)COC(=O)CNC(=O)c2ccc(Cl)cc2)c2ccccc2N1 | -1.0 | -4.2 | 1.3 | 7.7 | -2.1 | 0.1 | .
Cc1ccc(NC(=O)COc2cccc(/C=C3\SC(=S)N(CCC(=O)O)C3=O)c2)cc1Cl | 52.4* | 32.5* | 8.6 | -30.4 | -5.3 | -3.4 | 27.9
O=C(CSc1nc2cc(Cl)ccc2o1)Nc1ccc(N2CCOCC2)cc1 | 11.3 | 9.7 | 4.6 | 8.1 | -0.8 | 2.3 | .
CN(N)c1nc(-c2ccccc2)cc(-c2ccccc2)n1 | -1.3 | 1.0 | 6.2 | -7.3 | 0.4 | 1.0 | .
